Source: PubChem (several laboratories)
Rows were chosen to be rich in hits. Some 27% of all compounds tested hit in one or more screens of this group.
CYP2C19 inh – inhibitors of human CYP2C19; inhibition, % at 5 µM; P33261; CYP2C19 Supersomes, luciferin-H EGE luminescence, 30 min; AID 778; hit rate 21% among 96,000;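 active = CYP2C19 inhibition above a set limit at 5 µM in the primary screen, cut at about 50% in these data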
CYP2C9 inhib – inhibitors of human CYP2C9 | P11712 | CYP2C9 Supersomes, luciferin-H conversion, luminescence | inhibition, % at 5 µM | hit rate 20% among 96,000 | AID 777;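 active = blocking of liver enzyme CYP2C9 beyond about 50% at 5 µM, limit read from the data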
Target sequence (P11712 whole entry, looked up): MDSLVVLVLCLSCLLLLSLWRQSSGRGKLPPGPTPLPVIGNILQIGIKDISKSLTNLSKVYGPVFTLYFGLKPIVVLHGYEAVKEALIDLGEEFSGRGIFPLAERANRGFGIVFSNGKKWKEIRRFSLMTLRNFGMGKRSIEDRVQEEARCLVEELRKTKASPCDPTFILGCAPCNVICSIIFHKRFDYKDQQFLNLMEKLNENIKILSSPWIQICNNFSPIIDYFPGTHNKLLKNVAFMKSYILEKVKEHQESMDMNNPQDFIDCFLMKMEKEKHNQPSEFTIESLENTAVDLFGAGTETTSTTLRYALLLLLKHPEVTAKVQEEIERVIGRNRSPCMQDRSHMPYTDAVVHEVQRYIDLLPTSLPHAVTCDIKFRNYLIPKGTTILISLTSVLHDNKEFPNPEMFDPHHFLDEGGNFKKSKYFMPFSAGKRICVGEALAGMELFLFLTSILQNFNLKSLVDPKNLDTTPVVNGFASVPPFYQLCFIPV
CYP2C19 activ – increases human CYP2C19 enzyme activity. P33261. recombinant CYP2C19, luciferin-H EGE luminescence; stronger effect = higher value; 0 = fully inhibited enzyme, 1 = untreated enzyme. activation factor at 5 µM. 96,000 tested, under 10 active;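 active = activation factor of at least 2 at 5 µM in the primary screen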
PTK2B oligo ant – antagonists of human Pyk2 oligomerization | Q14289 | Q293 cells, Pyk2 FERM NanoBiT luminescence; stronger effect = lower value | z-score (the deposit names both 25 µM and 10 µM) | hit rate 0.83% among 99,000 | AID 1347419;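 active = Z-score of -3 or lower, scaled per plate to the spread of control and sample wells; inactive = z-score above -3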;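 also: negative z-score means lost luminescence so less FERM oligomerization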
CYP2C9 act – increases human cytochrome P450 2C9 activity; P11712; recombinant CYP2C9, luciferin-H conversion, luminescence; stronger effect = higher value; factor 1 = untreated enzyme, 0 = blocked; activation factor at 5 µM; hit rate 1.4% among 96,000; AID 1024;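 active = activation factor of 2 or more for CYP2C9 at a 5 µM dose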
Cav32 inh – human Cav3.2 channel inhibition, primary screen. B-score at 10 µM. AID 449739. Cav3.2-expressing cells, Fluo-4 calcium fluorescence FDSS; stronger effect = lower value. hit rate 4% among 100,000. O95180;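 active = single-dose well whose peak fluorescence ratio is a statistical outlier from its plate by either plate-standardised score or position-corrected B-score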
Hits are given with their value; - = inactive; . = not tested or not shown.

SMILES	CYP2C19 inh	CYP2C9 inhib	CYP2C19 activ	PTK2B oligo ant	CYP2C9 act	Cav32 inh
c1cn2cc(-c3ccc4c(c3)OCO4)nc2s1	-	-	-	-	-	-
CCOc1cc(CNCCO)cc(Br)c1OCc1cccs1	-	-	-	-	-	-
CCOC(=O)c1cc(C#N)c(Oc2cccc(C(F)(F)F)c2)nc1-c1ccccc1	-	-	-	-	-	-4.5
Cc1c(C(C)O)nnn1-c1nonc1N (centres undefined)	-	-	-	-	-	-
CCOCC(=O)Nc1ccc(S(=O)(=O)NCCc2ccccc2)cc1	60.3	-	-	-	-	.
CC(=O)N1CCN(C(=O)COc2ccc(Br)cc2)CC1	89	-	-	-	-	-
CCCC(C)C(=O)Nc1nc(C)c(-c2csc(Nc3ccc(Cl)cc3)n2)s1 (centres undefined)	-	54.7	-	.	-	-
COc1cc(SC)ccc1C(=O)N1CCCCCC1	.	.	.	-	.	-
CCO[C@@H]1OC(C(=O)N2CCOCC2)=C[C@H](c2coc3ccccc3c2=O)[C@H]1CCCO	.	.	.	.	.	-
CCOC(=O)CC(=O)CSc1ccc2nnc(-c3ccc(C)cc3)n2n1	-	55	-	-	-	-
COc1ccc2c(c1)CCc1sc(NC(=O)c3ccco3)nc1-2	94	99	-	.	-	-
Cc1cccc(C)c1N(CC(O)Cn1c2ccccc2c2ccccc21)S(C)(=O)=O (centres undefined)	80	72	-	-	-	-
C1=C(c2ccccc2)CCN(c2ncnc3nc[nH]c23)C1	53.6	-	-	.	-	.
COc1ccc(C)cc1NC(=O)CN1CCN(S(=O)(=O)c2ccc(F)cc2)CC1	52.5	-	-	-	-	-
N#Cc1cn(-c2ccccc2)nc1C(=O)c1ccccc1	50	-	-	-	-	-
Cn1nnnc1SCCNC/C=C/c1ccccc1	79.5	-	-	-	-	-
Clc1ccc(CSc2nnc(Cn3cnc4ccccc43)o2)cc1	-	67	-	-	-	-4.7
COc1ccc(C2c3c(oc4ccc(Cl)cc4c3=O)C(=O)N2Cc2ccco2)cc1OC (centres undefined)	-	-	-	.	-	-
CCOC(=O)Cc1csc(/C(=N/O)C(N)=O)n1	-	-	-	-	-	-
O=C(Oc1ccc2c(=O)c(Oc3ccc4ccccc4c3)coc2c1)c1ccco1	-	-	-	-	-	-
Cc1c(C(N)=O)sc2ncn(CC(=O)N3CCC(C)CC3)c(=O)c12	-	77.0	-	-	-	-
O=C(Nc1cccnc1)c1ccc2snnc2c1	-	-	-	-	-	-
COc1ccc(-c2noc(CCC(=O)NCCCN3CCC(C)CC3)n2)cc1	-	-	-	-	-	-
CC1(C)NC(=O)N(CC(=O)O)C1=O	-	-	-	-	-	-
c1ccc(-n2nnnc2Oc2ccc(-n3ccnc3)cc2)cc1	100	99	-	-	-	-
SMILES	CYP2C19 inh	CYP2C9 inhib	CYP2C19 activ	PTK2B oligo ant	CYP2C9 act	Cav32 inh
Cn1c(=O)[nH]c(=O)c2c1nc(SCC(O)CO)n2Cc1ccccc1Cl (centres undefined)	-	-	-	-	-	-
CC(C)C1NC(=S)N(Cc2ccccc2)C1=O (centres undefined)	58	-	-	-	-	-
CC(Sc1nnc(C2CCCCC2)n1N)C(=O)NCc1ccc2c(c1)OCO2 (centres undefined)	-	-	-	-	-	-
O=C(O/N=C/c1cccc([N+](=O)[O-])c1)C1CC1	-	-	-	-	-	-
CC(C)(C)C1CCc2onc(C(=O)Nc3ccc(F)cc3F)c2C1 (centres undefined)	63.0	-	-	-	-	-
c1ccc(-c2csc(Nc3nc(N4CCOCC4)nc(N4CCOCC4)n3)n2)cc1	-	-	-	-	-	-
Cc1ccc(C)c(N2CCN(C(=O)c3ccc(Cn4c(=O)[nH]c5ccccc5c4=O)cc3)CC2)c1	70	75	-	-	-	-5.9
Cc1ccc(S(=O)(=O)c2c(C)nn(C(C)(C)C)c2OC(=O)C2CCCC2)cc1	-	61.1	-	-	-	-
CC(C)CNC1=CC(=O)CC(c2ccco2)C1 (centres undefined)	55.4	-	-	-	-	-
CC1(C)CC2(CC(C)(C)NC(=O)N2)NC(=O)N1	-	-	-	-	-	.
Cc1ccccc1N=C1NC(=O)CC(c2ccccc2)S1 (centres undefined)	62.8	-	-	-	-	-
O=c1cc(C23CC4CC(CC(C4)C2)C3)[nH][nH]1	-	56	-	-	-	-
O=C(OCc1ccccc1)C1CCCN1C(=O)c1ccccc1[N+](=O)[O-] (centres undefined)	-	-	-	-	-	-
O=C(O)c1cc(S(=O)(=O)NCc2ccco2)c(Cl)cc1Cl	-	-	-	-	-	-
CC(C)Oc1ccc2c3c(c(=O)oc2c1)CCC3	79	-	-	-	-	-
COc1ccc(NC(=O)CC2C(=O)N(c3cccc(OC)c3)C(=O)N2C2CCCCC2)cc1 (centres undefined)	-	-	-	-	-	-
Cn1cccc1CC(=O)N/N=C/c1cccc2ccccc12	-	-	-	-	-	-
Nc1nc(CN2CCN(c3ccccc3F)CC2)nc(Nc2ccc3c(c2)OCCO3)n1	-	-	-	-	-	-
COc1ccc2c(c1OC)C(=O)N1N=C(c3ccc(Cl)cc3)CC21 (centres undefined)	.	.	.	-	.	.
CCN1CCN(S(=O)(=O)c2ccc(S(=O)(=O)N(CC)Cc3ccccc3)cc2)CC1	-	-	-	-	-	-
COc1cc(NC(=O)Cc2nn(C)c(=O)c3ccccc23)cc(OC)c1	-	86	-	-	-	-
Cc1cc2c(=O)n(Cc3ccco3)c(SCC(=O)c3ccc(Cl)s3)nc2s1	57	76	-	-	-	-4.7
COc1ccc(C2(C(=O)NCCCN3CCOCC3)CCOCC2)cc1	-	-	-	-	-	.
Cc1ccc(-n2c(C)nc3c(cnn3-c3ccccc3Cl)c2=O)cc1C	58.8	-	-	-	-	-
CC1C(c2ccccc2)C(C#N)(C#N)C2(C#N)C(=O)NC1(N)C2C (centres undefined)	98	-	-	-	-	-
SMILES	CYP2C19 inh	CYP2C9 inhib	CYP2C19 activ	PTK2B oligo ant	CYP2C9 act	Cav32 inh
CC(=O)NC(CC(=O)Nc1ccc(S(=O)(=O)N2CCCCC2)cc1)c1ccccc1 (centres undefined)	69	74	-	-	-	-
COc1cc(C(=O)OCC(=O)c2c[nH]c3ccccc23)ccc1OCC(=O)N1CCOCC1	51.0	77.5	-	-	-	-
Cc1[nH]nc(N=CC2=C(O)CC(C)(C)CC2=O)c1-c1ccc(Cl)cc1	-	-	-	-	-	-
O=C(Cc1cccs1)NCCn1ccc2ccccc21	73.1	-	-	.	-	-
C=CCn1c(CCC(=O)O)ccc1-c1ccccc1	-	69.8	-	-	-	-
CCOc1ccccc1N1CCN(C(=O)C(F)(F)F)CC1	-	-	-	-	-	-
